Values joined by “and” are separate entries in the source; they are usually repeats but may differ in a detail not shown here. Equal entries are not always repeated. The whole screen tested about 350,000 compounds, of which about 31,000 (8.9%) were called active. Another 15% or so got no clear call; they are omitted. Calls come from the whole dose curve; as a rule, active = well fitted inhibition curve with a large enough effect; inconclusive = small, poorly fitted or top-dose-only effect; inactive = no such curve, though single readings can be large or run the other way. The list comes from a sample in which actives are over-represented; it also holds similar structures and randomly drawn compounds. Some structures have more than one record in an assay (separate samples or runs), and their calls can disagree.
molecular target: Histone-lysine N-methyltransferase EHMT2 (Homo sapiens) (UniProt Q96KQ7); experiment: qHTS Assay for Inhibitors of Histone Lysine Methyltransferase G9a; settings: G9a H3K9 monomethylation, AlphaScreen, 2 h; series mostly up to 59 µM; activity, negative = inhibition: at the top concentration; note: nearly all actives have a fitted effect of over 75% in size
Sequence (Q96KQ7 913-1193 limits assumed): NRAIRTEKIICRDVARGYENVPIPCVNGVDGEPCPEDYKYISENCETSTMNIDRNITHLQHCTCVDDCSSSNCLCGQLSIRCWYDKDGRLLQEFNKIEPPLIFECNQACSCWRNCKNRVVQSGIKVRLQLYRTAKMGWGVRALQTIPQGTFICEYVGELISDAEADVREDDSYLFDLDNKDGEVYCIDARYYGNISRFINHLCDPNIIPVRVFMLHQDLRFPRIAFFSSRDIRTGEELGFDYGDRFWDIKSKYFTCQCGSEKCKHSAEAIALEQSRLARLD
Method in brief: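 G9a (20 nM) was preincubated 15 min with compound, then reacted 2 h at room temperature with 500 nM biotin-H3K9 peptide and 20 µM SAM. Monomethyl-H3K9 detected by AlphaScreen using anti-H3K9me1 antibody.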
% is set by controls: 0 for no effect and ±100 for the full control effect; potency is the fitted concentration of half-maximal effect.

Structure (SMILES)	activity, negative = inhibition	Potency
COc1ccccc1N1CCN(c2ccc(=O)n(CC(=O)NCc3ccc(OC(C)C)cc3)n2)CC1	-1.85% (inactive)	–
CCn1c(=O)cc(SCC(=O)NCc2ccc3c(c2)OCO3)c2ccccc21	-1.7% [at 102 µM] (inactive)	–
CCOc1ccccc1NC(=S)N1CCN(c2cccc(C)c2C)CC1	16.7% [at 102 µM] (inactive)	–
Cc1cc(C)cc(C(=O)NCC(=O)OCC(=O)N2CCCCC2)c1	14.1% [at 102 µM] (inactive)	–
CN1C(=O)/C(=C/c2ccco2)SC1=Nc1cccc(C(=O)O)c1	–	28.2 µM (active)
CCC(NC(=O)C1CCCC1)c1ccc(C)cc1 (configuration not stated)	32.5% [at 102 µM] (inactive)	–
Cn1c(=O)[nH]c(=O)c2c1[nH]c(=S)n2Cc1ccccc1	-14.7% [at 2.33 µM] (inactive)	–
Cc1nc(-c2ccccc2)sc1-c1nc(-c2ccccc2)ncc1S(=O)(=O)c1ccccc1	-34.6% [at 102 µM] (inactive)	–
O=C(CN1CCCCC1)Nc1ccccc1C(=O)NC1CC1	-7.68% [at 102 µM] (inactive)	–
CCOC(=O)c1cc2c(=O)n3ccccc3nc2n(CCCOC)c1=NC(=O)C(C)Oc1ccccc1 (configuration not stated)	6.36% (inactive)	–
Cc1ccc(S(=O)(=O)N2CCC(C(=O)NCC3CCCO3)CC2)cc1 (configuration not stated)	5.26% (inactive)	–
CCOc1ccc(S(=O)(=O)NCCC(=O)NCC(C)(C)N2CCOCC2)cc1	14% [at 0.501 µM] (inactive)	–
CCOC(=O)N1CCN(C(=O)Cn2cnc3ccccc3c2=O)CC1	1.87% [at 12.7 µM] (inactive)	–
COC(=O)c1ccc(NC(=O)c2cccc3c2C(=O)N(C2CCCCC2)C3)cc1	3.3% (inactive)	–
Cc1ccc(N2C(=O)C3CC3C2=O)cc1 (configuration not stated)	11.1% [at 102 µM] (inactive)	–
COc1ccc(S(=O)(=O)Nc2cc(C)on2)cc1NC(C)=O	2.19% [at 12.7 µM] (inactive)	–
CC1CCN(C(=O)/C(=C\c2ccccc2)NC(=O)c2ccccc2)CC1	4.64% [at 102 µM] (inactive)	–
O=C(NCC(c1cccnc1)N1CCc2ccccc21)c1cccc(C(F)(F)F)c1 (configuration not stated)	3.9% (inactive)	–
Cc1cc(OCCCN2CCN(Cc3ccccc3)CC2)ccc1[N+](=O)[O-]	–	8.91 µM (active)
COc1cc(OC)c(N(C)C(=O)c2cc3c(=O)oc4ccccc4c3s2)cc1Cl	3.37% (inactive)	–
CCc1ccc2oc(-c3ccc(C)c(NC(=O)/C=C/c4ccco4)c3)nc2c1	-28.5% (inactive)	–
c1ccc(CC2CCN(c3nc4ccccc4n4cnnc34)CC2)cc1	26.6% [at 12.7 µM] (inactive)	–
O=C(C1CCN(Cc2ccc(Cl)cc2)CC1)N1CCN(Cc2ccc3c(c2)OCO3)CC1	–	8.91 µM (active)

Structure (SMILES)	activity, negative = inhibition	Potency
Cc1cc(C2=NNC(=Nc3ccc(S(=O)(=O)N4CCOCC4)cc3)SC2)c(C)n1CC1CCCO1 (configuration not stated)	–	7.94 µM (active)
O=C(NCCc1ccco1)C(=O)NCCC1CCCCN1S(=O)(=O)c1ccccc1 (configuration not stated)	10.9% [at 0.501 µM] (inactive)	–
CC(NC(=O)C1CCCN(S(=O)(=O)c2ccc(-n3cnnn3)cc2)C1)c1ccc(F)cc1 (configuration not stated)	11.5% [at 102 µM] (inactive)	–
CC(C)(C)c1ccc(S(=O)(=O)N2CCN(C(=O)c3ccc4c(c3)C(=O)N(Cc3ccncc3)C4=O)CC2)cc1	-9.64% [at 102 µM] (inactive)	–
CCOc1ccc(C(=O)c2cn(Cc3ccc(F)cc3)c3ccc(F)cc3c2=O)cc1	-38.3% (inactive)	–
S=c1[nH]c(-c2cccs2)cn1-c1ccccc1	–	2.51 µM (active)
COC(=O)C1=C(C(=O)OC)[C@@H]2N(C)c3ccccc3[C@@]23C[C@@H](C(=O)OC)N(C(C)=O)C3=N1	16.1% (inactive)	–
CCOc1cc(/C=C(\C#N)C(=O)Nc2ccccc2C)ccc1OCc1cc(=O)n2nc(CC)sc2n1	-7.24% (inactive)	–
COc1ccc(/C=C(\C#N)C(=O)OCC(=O)N(C)C2CCS(=O)(=O)C2)cc1 (configuration not stated)	1.94% [at 102 µM] (inactive)	–
CC(C)(C)OC(=O)N1CCC(c2c(C(=O)NCc3ccccn3)cnn2-c2ccc(F)cc2)CC1	51.9% (inactive)	–
COc1cc(OC)c(C(=O)NCc2ccc3c(c2)OCO3)cc1OC	-3.02% (inactive)	–
COc1ccc(NC(=O)CN(C)C(=O)c2ccc(COc3ccccc3)o2)cc1	8.51% [at 102 µM] (inactive)	–
C=CCn1c(SCC(=O)Nc2ccc(NC(C)=O)cc2)nc2sc(C)c(C)c2c1=O	8.2% [at 12.7 µM] (inactive)	–
CC(CCO)Nc1nc2c([nH]1)c(=O)n(C)c(=O)n2C (configuration not stated)	-11% (inactive)	–
Cc1ccc(/C=N/NC(=O)c2sccc2OCc2ccc(F)cc2)cc1	–	inactive
O=C(CSc1ccccc1)Nc1cccc(S(=O)(=O)N2CCOCC2)c1	7.75% [at 12.7 µM] (inactive)	–
COc1cc(OC)cc(-c2c(-c3cccs3)c3cc(-c4ccc(OC)cc4F)ccc3n2C)c1	2.09% [at 0.501 µM] (inactive)	–
N#Cc1nc(Cc2cccc3ccccc23)oc1NCc1ccc2c(c1)OCO2	–	10 µM (active)
COc1ccc(NC(=O)CCCN2C(=O)CCn3nc(-c4cn(C)c5ccccc45)cc32)cc1OC	-18.7% (inactive)	–
CCN1CCN(CCNC(=O)c2ccc(/C=C3/Sc4ccccc4N(Cc4cccc(C)c4)C3=O)cc2)CC1	–	44.7 µM (active)
O=C(CN1C(=O)NC2(CCCC2)C1=O)OCCOc1ccc(F)cc1	-1.07% [at 0.501 µM] (inactive)	–
COC(=O)c1ccccc1NC(=O)c1ccc2c(=O)n3c(nc2c1)CCCCC3	6.89% (inactive)	–
CCN1C(=O)C(=O)N(CC(=O)Nc2cc(C)ccc2C)C1=O	1.01% [at 2.33 µM] (inactive)	–

Structure (SMILES)	activity, negative = inhibition	Potency
Cn1c(=O)[nH]c(=O)c2c1nc(NCCc1ccccc1)n2Cc1ccc(F)cc1	7.33% (inactive)	–
CSc1ccc(C2C(C(=O)Nc3ccccc3)=C(C)Nc3nc4ccccc4n32)cc1 (configuration not stated)	-23.8% (inactive)	–
COc1ccccc1CNC(=O)CS(=O)(=O)c1cccc2nsnc12	3.96% (inactive)	–
Cc1cc(C)c(S(=O)(=O)n2cc(C(C)C(N)C(=O)O)c3ccccc32)c(C)c1 (configuration not stated)	11.6% [at 12.7 µM] (inactive)	–
COc1cc(Cl)ccc1OCc1cc(C(=O)N(C)CCc2c(C)n[nH]c2C)no1	–	39.8 µM (active)
COc1cccc(N2CC(NC(=O)c3ccc4ccccc4c3)CC2=O)c1 (configuration not stated)	2.32% [at 102 µM] (inactive)	–
CCc1ccc(N(CC)C(=O)CCn2cnc3onc(-c4ccc(F)cc4)c3c2=O)cc1	-23.9% (inactive)	–
O=C(Cn1ccc2cc(S(=O)(=O)N3CCCC3)ccc21)NCc1ccccc1	10.8% [at 102 µM] (inactive)	–
O=C(CSc1ccccc1)Nc1cccc(S(=O)(=O)N2CCCCC2)c1	14.6% [at 12.7 µM] (inactive)	–
CCOc1ccc(N(CC)S(=O)(=O)N2CCCC(C(=O)Nc3ccc(C(C)=O)cc3)C2)cc1 (configuration not stated)	-2.74% (inactive)	–
O=S(=O)(c1ccc(C2CCCCC2)cc1)N1CCN(c2ccc(Cl)c(Cl)c2)CC1	7.66% (inactive)	–
CCOc1ccc(NS(=O)(=O)c2ccc(C(=O)NCC(c3ccccc3OC)N3CCCC3)cc2)cc1 (configuration not stated)	–	1.26 µM (active)
Cc1ccc(CN2CCC(CNC(=O)c3cnn(-c4ccccc4Cl)c3C3CCN(C(=O)OC(C)(C)C)CC3)CC2)cc1	-35.5% (inactive)	–
CC(C)CNC(=O)COC(=O)/C=C/c1ccco1	20% (inactive)	–
Cc1cc(C)cc(NC(=O)CCS(=O)(=O)c2cc3c4c(c2)CCN4C(=O)CC3)c1	-41.9% (inactive)	–
Cc1ccccc1CCNC(=O)C1CCN(c2nc3ccccc3nc2C(F)(F)F)CC1	6.11% (inactive)	–
Cc1ccc(C(=O)Oc2ccc(C(=S)N3CCOCC3)cc2)cc1	10.7% [at 2.33 µM] (inactive)	–
CCOC(=O)c1c(NC(=O)CSc2cn(CCNC(=O)c3cccc(C(F)(F)F)c3)c3ccccc23)sc2c1CCC2	-9.5% (inactive)	–
CCn1ccnc1CN1CCCC(C(=O)c2ccc3c4c(cccc24)CC3)C1 (configuration not stated)	–	35.5 µM (active)
CCOC(=O)N1CCN(C(=O)Cc2ccc(-n3c(=S)[nH]c4ccccc4c3=O)cc2)CC1	–	44.7 µM (active)
CCn1nc(NC(=O)c2ccco2)c2cc3ccc(C)cc3nc21	–	50.1 µM (active)
O=C(O)CSc1ccc(S(=O)(=O)N2CCCC2)cn1	-37.2% [at 2.33 µM] (inactive)	–
Cc1ccccc1OCC(=O)N(Cc1cccc(F)c1)C1CCS(=O)(=O)C1 (configuration not stated)	65.3% [at 102 µM] (inactive)	–

Structure (SMILES)	activity, negative = inhibition	Potency
CCC(C)N(C(=O)CSc1ncnc2c1cnn2-c1ccccc1)C1CCS(=O)(=O)C1 (configuration not stated)	17.2% [at 2.33 µM] (inactive)	–
Cc1ccc(S(=O)(=O)N2CCC(N3CCCCCC3)CC2)cc1	–	10 µM (active)
CN(C)c1ccc(C(CNC(=O)c2ccc(F)cc2)c2c[nH]c3ccccc23)cc1 (configuration not stated)	–	10 µM (active)
Cn1c(N)c(C(=O)COC(=O)COc2ccc(Cl)cc2)c(=O)n(C)c1=O	17.9% [at 12.7 µM] (inactive)	–
COc1ccccc1OCCNc1cc(N2CCOCC2)ccc1[N+](=O)[O-]	–	39.8 µM (active)
COc1ccc(NC(=O)c2sc3nc[nH]c(=O)c3c2C)cc1	8.43% (inactive)	–
CCC1(c2ccccc2)NC(=O)N(CC(=O)Nc2ccccc2C(=O)NC2CCCC2)C1=O (configuration not stated)	20.5% [at 0.501 µM] (inactive)	–
CC(C)(C)OC(=O)NCCCCCNC(=O)c1[nH]cnc1C(=O)Nc1nccs1	3.9% [at 0.501 µM] (inactive)	–
COc1ccc(NS(=O)(=O)c2ccc(C)c(C(=O)NCC(c3cccs3)N3CCOCC3)c2)cc1 (configuration not stated)	-6.36% [at 102 µM] (inactive)	–
O=C(NCCCN1CCOCC1)c1ccc([N+](=O)[O-])cc1[N+](=O)[O-]	-1.45% (inactive)	–
Cc1nnc(NC(=O)CSc2nc3c([nH]c4ccccc43)c(=O)n2-c2cccc(Cl)c2)s1	6.79% (inactive)	–
COc1ccc(C(=O)Nc2ccc(-n3nncc3-c3ccccc3)cc2)cc1OC	-28% (inactive)	–
O=C(O)C1C2C=CC(C2)C1C(=O)NCc1ccccc1 (configuration not stated)	1.59% [at 2.33 µM] (inactive)	–
COc1ccc(/C=C(\C#N)c2c[nH]c3ccccc23)cc1	–	39.8 µM (active)
COc1ccc(C2=NS(=O)(=O)N(C)C(C(=O)NC(C)c3ccccc3)=C2)cc1 (configuration not stated)	–	inactive and 14.1 µM (active)
Cc1ccc2nc(-c3ccc(C)c(NC(=O)Cc4ccccc4)c3)oc2c1	9.96% (inactive)	–
COc1ccc(CS(=O)/C(Cl)=C(/Cl)C(=O)Nc2ccc(OC)nc2)cc1 (configuration not stated)	–	11.2 µM (active)
O=C(NC1CCCC1)C(=O)c1c[nH]c2ccccc12	47.4% [at 102 µM] (inactive)	–
COc1cc(CCC(=O)N2CCN(c3ccccc3Cl)CC2)cc(OC)c1OC	-9.07% [at 102 µM] (inactive)	–
O=C(Nc1ccc(Cl)cc1)N1CCc2[nH]c3ccccc3c2C1	9.49% [at 102 µM] (inactive)	–
Cc1noc(NS(=O)(=O)c2ccc(N/C=C/C(=O)c3ccccc3)cc2)c1C	-38.3% [at 2.33 µM] (inactive)	–
CC1CCN(c2ccc([N+](=O)[O-])c(SCCO)c2)CC1	-14.6% (inactive)	–
Cc1noc(C)c1COc1ccc(C(=O)NCCOc2ccccc2)cc1	19.8% [at 12.7 µM] (inactive)	–
